An excerpt weighted towards active compounds, which were near 6.1% of everything screened.
DRD3 agonist – qHTS of D3 Dopamine Receptor Agonist: qHTS | D3R DiscoveRx beta-arrestin cells, luminescence, 90 min | actives 0.58% (n = 410,000) | D(3) dopamine receptor (Homo sapiens), P35462 | max activation, %; in the data active means max activation above about 30%; further: 0% is about no effect
Target sequence (P35462 whole entry, looked up): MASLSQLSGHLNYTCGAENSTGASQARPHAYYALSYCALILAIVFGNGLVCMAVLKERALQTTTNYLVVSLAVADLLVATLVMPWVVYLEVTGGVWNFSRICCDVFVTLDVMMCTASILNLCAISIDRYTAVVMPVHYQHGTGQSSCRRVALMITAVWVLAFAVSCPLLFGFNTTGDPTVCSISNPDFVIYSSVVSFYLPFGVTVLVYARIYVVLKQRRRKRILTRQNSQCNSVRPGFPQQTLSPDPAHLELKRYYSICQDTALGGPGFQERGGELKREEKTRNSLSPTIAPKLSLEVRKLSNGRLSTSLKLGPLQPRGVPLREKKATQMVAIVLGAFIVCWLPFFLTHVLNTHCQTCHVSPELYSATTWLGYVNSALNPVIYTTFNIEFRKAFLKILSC
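Cells at 1500/well, incubated overnight, then treated with pinned compounds (dopamine as control) for 90 min at 37 degrees C. DiscoveRx reagent added for 30 - 60 minutes at room temperature; luminescence read.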
D1 agonist – Allosteric Agonists of the Human D1 Dopamine Receptor: qHTS. D(1A) dopamine receptor (Homo sapiens), P21728. HEK293 T-REx D1 cells, calcium flux, agonist mode. activation, % at 2 µM. actives 1% (n = 360,000). AID 504660, 2011; in the data active means activation above about 30%; further: 0% is about no effect
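Inducible HEK293 T-REx D1 cells, force-coupled to calcium signalling, were plated at 4000 cells/well with tetracycline and held overnight at 30 C. After no-wash calcium dye loading, compound-evoked calcium rise over 180 s flagged agonists.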
D3 antag – qHTS of D3 Dopamine Receptor Antagonist: qHTS | D(3) dopamine receptor (Homo sapiens), P35462 | AID 652054, 2013 | D3R cells, DiscoveRx beta-arrestin luminescence, antagonist mode; active compounds read low | max response, negative = inhibition, % | actives 2.5% (n = 360,000); in the data active means max response below about -50%; inconclusive means no clear call, values can overlap the other calls; further: on the % scale 0 is the no-effect control and ±100 the full control effect
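Cells plated overnight at 1500 cells/well, then exposed to library compounds with dopamine controls for 90 minutes at 37 degrees C. DiscoveRx reagent added for 30–60 minutes at room temperature; luminescence read, quantitative HTS format.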
D1 antag – Antagonist of Human D 1 Dopamine Receptor: qHTS; actives 3.2% (n = 360,000); AID 504652, 2011; HEK293 TREx D1 cells, calcium flux, dopamine EC80; active compounds read low; D(1A) dopamine receptor (Homo sapiens), P21728; activity change, negative = inhibition, % at 10 µM; in the data active means activity change below about -30%; further: on the % scale 0 is the no-effect control and ±100 the full control effect
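Calcium flux readout: force-coupled, inducible Hek293 Trex D1 line, cells induced overnight at 30 C with tetracycline, dye-loaded 30–90 min at RT. Antagonism scored against EC80 dopamine challenge given 180 s after compound.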
D1 potentiator – Potentiators of Human D1 Dopamine Receptor: qHTS; D(1A) dopamine receptor (Homo sapiens), P21728; HEK293 TREx D1 cells, calcium flux, dopamine EC20 potentiation; potentiation, % at 10 µM; actives 0.036% (n = 360,000); AID 504651, 2011; in the data active means potentiation above about 30%; further: 0% is about no effect
* marks the source's active call; other numbers are inactive results; ! = not confirmed by another sample.

How did O=C(NC1CC1)c1cc2c(s1)-c1ccccc1OC2 do in these assays?
DRD3 agonist: 5; D1 agonist: 0; D3 antag: inconclusive; D1 antag: -46*; D1 potentiator: -10

Results for CC1CCN(C(=O)c2cccc(NC(=O)c3nsc4ccccc34)c2)CC1 ?
DRD3 agonist: 0; D1 agonist: 3; D1 antag: 1; D1 potentiator: 4

How did Cc1ccc(Cl)cc1-c1cc(C(=O)NCC2CCCCC2)[nH]n1 do in these assays?
DRD3 agonist: -23; D3 antag: -70*

Results for CN(Cc1ccccc1)C(=O)Cn1c(=O)c2cccn2c2ccc(F)cc21 ?
DRD3 agonist: -8; D1 agonist: 7; D1 antag: -2; D1 potentiator: 4

Results for CC/C(=C(\c1ccccc1)c1ccc(OCCN(C)C)cc1)c1ccccc1 ?
DRD3 agonist: -56; D1 agonist: 87*!; D3 antag: -73*!; D1 antag: 32; D1 potentiator: -5

What do the screens show for `OCCC1CN(C2CCN(c3ccccc3F)CC2)CCN1Cc1ccccc1` (stereo unspecified)?
DRD3 agonist: -20; D1 agonist: 2; D3 antag: -103*; D1 antag: 1; D1 potentiator: -3

How did COc1ccc(NC(=O)C2CCN(S(=O)(=O)c3ccc4c(c3)CCCC(=O)N4)CC2)c(OC)c1 do in these assays?
DRD3 agonist: 5; D1 agonist: 1; D1 antag: -6; D1 potentiator: 0

What do the screens show for `C=CCOc1ccc(/C=N\NC(N)=S)cc1`?
DRD3 agonist: -2; D1 agonist: 0; D3 antag: 3; D1 antag: -62*; D1 potentiator: -5

How did CC(CCc1ccccc1)NC(=O)CN(C)Cc1ccccc1F (stereo unspecified) do in these assays?
DRD3 agonist: 41*; D1 agonist: 2; D3 antag: -1; D1 antag: 9; D1 potentiator: -4

What do the screens show for `COc1ccccc1N1CCN(Cc2cc(Br)c(O)c3ncccc23)CC1`?
DRD3 agonist: -18; D1 agonist: 1; D3 antag: -84*; D1 antag: 0

What do the screens show for `COc1ccc(Cn2ccc3nc(C)c(C(=O)N4CCN(c5ccc(OC)cc5)CC4)cc3c2=O)cc1`?
DRD3 agonist: 2; D1 agonist: 27; D1 antag: -7; D1 potentiator: -6

What do the screens show for `O=C1/C(=C\c2ccc(O)cc2)SC(=S)N1c1cccnc1`?
DRD3 agonist: -10; D1 agonist: 66*; D3 antag: -28; D1 antag: -2; D1 potentiator: -6

Results for CN1C/C(=C/c2cccnc2)C(=O)/C(=C/c2cccnc2)C1 ?
DRD3 agonist: -8; D1 agonist: 3; D3 antag: -55*; D1 antag: 7; D1 potentiator: 3

What do the screens show for `CC[C@H](C)C(C(=O)N1CCN(C(=O)OC(C)(C)C)CC1)n1cc(C(CC(C)C)NC(=O)OC(C)(C)C)nn1` (stereo partly specified)?
DRD3 agonist: 6; D1 agonist: 4; D3 antag: 21; D1 antag: 2; D1 potentiator: 0

What do the screens show for `OCCNCCOCCOc1ccccc1-c1ccccc1`?
DRD3 agonist: -4; D1 agonist: 10; D3 antag: -16; D1 antag: 19; D1 potentiator: -7

How did CC(C)NC(=S)Nc1ccc(Oc2ccccc2)cc1 do in these assays?
DRD3 agonist: -4; D1 agonist: 30*; D3 antag: 0; D1 antag: -29; D1 potentiator: -10

How did Cc1cccn2c(=O)c(C(=O)NCCc3ccccc3)cnc12 do in these assays?
DRD3 agonist: 3; D1 agonist: 1; D1 antag: 22; D1 potentiator: -3

How did CCCN1CCC(=O)N([C@H](CSc2ccc(OC)cc2)CC(C)C)CC1 do in these assays?
DRD3 agonist: -28; D1 agonist: 0; D3 antag: inconclusive; D1 antag: -34*; D1 potentiator: -2

How did Cc1sc2ncn(CC(=O)N(C)c3ccc(C(C)C)cc3)c(=O)c2c1S(=O)(=O)N1CCC(C)CC1 do in these assays?
DRD3 agonist: -5; D1 agonist: 1; D1 antag: 0; D1 potentiator: 2

What do the screens show for `CCCOC(=O)c1ccc(NC(=O)CSC2=Nc3ccccc3C3CC=NN23)cc1` (stereo unspecified)?
DRD3 agonist: 1; D1 agonist: 5; D3 antag: -30; D1 antag: 14; D1 potentiator: 4

How did O=C1CC(C(=O)Nc2cccc3ccccc23)C2(CCCC2)O1 (stereo unspecified) do in these assays?
DRD3 agonist: 2; D1 agonist: 34*; D3 antag: -23; D1 antag: 17; D1 potentiator: 2

How did Cn1c(=O)n(C)c2cc(N3CCOCC3)c(NC(=O)c3ccc(Cl)cc3)cc21 do in these assays?
DRD3 agonist: -12; D1 agonist: 0; D1 antag: -10; D1 potentiator: -3

How did COc1cccc(CNC(=O)c2cc(S(=O)(=O)N3CCCCC3)cn2C)c1 do in these assays?
DRD3 agonist: -3; D1 agonist: 8; D1 antag: -4; D1 potentiator: 1

How did Cc1ccc(OCCn2c(COc3ccc(Cl)cc3)nc3ccccc32)cc1 do in these assays?
DRD3 agonist: -2; D1 agonist: 47*; D1 antag: -18; D1 potentiator: -6

What do the screens show for `O=[N+]([O-])c1ccc(P(=O)(Cc2ccccc2)c2ccccc2O)cc1` (stereo unspecified)?
DRD3 agonist: -7; D1 agonist: 0; D3 antag: -14; D1 antag: -34*; D1 potentiator: -6

How did COc1ccc(Nc2sc(C(=O)c3ccc(Cl)cc3)c(N)c2C(=O)Nc2ccccc2OC)cc1 do in these assays?
DRD3 agonist: -2; D1 agonist: 78*; D3 antag: -60*; D1 antag: -50*; D1 potentiator: 2

Results for COC(=O)c1c(NC(=O)Cc2cccs2)sc2c1CCCC2 ?
DRD3 agonist: 1; D1 agonist: 5; D3 antag: inconclusive; D1 antag: 12; D1 potentiator: 1

Results for COc1cccc(N2CC(NC(=O)c3ccc(S(=O)(=O)N4CCCC4)cc3)CC2=O)c1 (stereo unspecified) ?
DRD3 agonist: -4; D1 agonist: -5; D1 potentiator: 1

Results for COc1ccc(COC(=O)CCS(=O)(=O)c2ccc(C)cc2)cc1 ?
DRD3 agonist: 5; D1 agonist: 7; D3 antag: 12; D1 antag: -44*; D1 potentiator: 1

What do the screens show for `O=[N+]([O-])c1cccc(OCCCN2CCC(Cc3ccccc3)CC2)c1`?
DRD3 agonist: -21; D3 antag: -101*
